PERK inhibitor: human PERK inhibition, primary cell-based screen; Q9NZJ5; CHO PERK-DD fusion, SEAP luminescence translation reporter; inhibition, % at 5.6 µM; 0.17% of 220,000 active;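 active means inhibition above the mean inhibition of all tested compounds plus 3 SD, set separately per screening campaign, cut at about 2.9% in these data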;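 further: PERK kinase domain activated by AP20187 dimerizer at 100 nM; 0% = DMSO with dimerizer and 100% = rapamycin at 8.4 µM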
eIF4E-4G inh: inhibitors of eIF4E and eIF4G interaction in translation initiation; P63073+Q04637; TR-FRET eIF4E-eIF4GI(517-606) binding, 2 h; inhibition, % at 21.7 µM; 0.37% of 220,000 active;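 active means inhibition above about 30%, limit read from the data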;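 further: 0% = full FRET control wells and 100% = background wells lacking eIF4GI fragment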
eIF4H FP inh: inhibitors of RNA binding by human eIF4H | Q15056 | eIF4H fluorescence polarization binding assay | inhibition, % at 35 µM | 0.94% of 290,000 active;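 further: calls also rest on retests at 20 µM and on dose response follow-up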
PABP FP inh: PABP-poly(A) binding inhibition | PABP-poly(A) RNA binding, fluorescence polarization | inhibition, % at 35 µM | 1% of 290,000 active;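 further: calls also rest on retests at 20 µM and on dose response follow-up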
MLLE-PAM2 inh: blocks PAM2 peptide binding to the PABP1 MLLE domain | P11940 | GST-MLLE / FITC-PAM2 fluorescence polarization | inhibition, % at 20 µM | 0.36% of 360,000 active | AID 588489; in the data active means inhibition above about 35%, passing the limit was not always enough;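 further: plate controls were DMSO wells with GST-MLLE for no effect and wells lacking GST-MLLE protein for full effect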
An asterisk follows results filed as active; ! = a repeat was not active; [ ] = another dose, or the depositor's remark. Rows were chosen to be rich in hits. Some 1.6% of all compounds tested hit in one or more screens of this group. Unless noted, how the calls were made is not given here.

Screening CN1CCN(c2nc3ccccn3c(=O)c2C=C2C(=O)N(C)C(=O)N(C)C2=O)CC1 returned PERK inhibitor 1, eIF4E-4G inh 5, eIF4H FP inh inconclusive, PABP FP inh 120* and MLLE-PAM2 inh 2.
For CN1C(=O)C(=Cc2sc(=O)n(-c3ccccc3)c2N2CCCCC2)C(=O)N(C)C1=O the results were PERK inhibitor -2, eIF4E-4G inh -6, eIF4H FP inh inconclusive, PABP FP inh inconclusive and MLLE-PAM2 inh -153.
COC(=NC1CCCCC1)C(O)c1c[nH]c2ccccc12 (centres undefined) was read as PERK inhibitor 0, eIF4E-4G inh 9, eIF4H FP inh -6, PABP FP inh 5 and MLLE-PAM2 inh 6.
`Cn1c(O)c(C(c2ccccn2)c2c(O)n(C)c(=S)n(C)c2=O)c(=O)n(C)c1=S` gave PERK inhibitor 1, eIF4E-4G inh -8, eIF4H FP inh 57*, PABP FP inh 31 and MLLE-PAM2 inh 14.
c1ccc(P(c2ccccc2)c2ccccn2)cc1 was read as PERK inhibitor 1, eIF4E-4G inh -2, eIF4H FP inh -3, PABP FP inh -2 and MLLE-PAM2 inh 39*.
`NC(=O)c1ccc(C(=O)Nc2ccc([As](=O)(O)O)cc2)cc1` gave PERK inhibitor 0, eIF4E-4G inh 90*, eIF4H FP inh 5 and PABP FP inh 12.
O=C(O)c1cccc2c1NC(c1cccc([N+](=O)[O-])c1)C1CC(Sc3ccccc3[N+](=O)[O-])C(Cl)C21 (centres undefined) was read as PERK inhibitor 0, eIF4E-4G inh 35*, eIF4H FP inh 82*, PABP FP inh 76 and MLLE-PAM2 inh 12.
For CC(=O)Nc1ccc(N=Cc2c(O)n(Cc3ccco3)c(=O)[nH]c2=O)cc1 the results were PERK inhibitor 2, eIF4E-4G inh 4, eIF4H FP inh 68, PABP FP inh 8 and MLLE-PAM2 inh 18.
`N#CCCn1cc(C(=O)Nc2ccccc2Br)c(-c2ccc3c(c2)OCCO3)n1` gave PERK inhibitor -1, eIF4E-4G inh 1, eIF4H FP inh active, PABP FP inh 120 and MLLE-PAM2 inh -9.
For CN1C(=O)NC(=O)/C(=C\c2ccc([N+](=O)[O-])o2)C1=O the results were PERK inhibitor -1, eIF4E-4G inh 13, eIF4H FP inh 95, PABP FP inh 4 and MLLE-PAM2 inh 12.
O=C(c1cnn2c(C(F)(F)F)cc(-c3ccccc3)nc12)N1CCC2(CC1)OCCO2 was read as PERK inhibitor -1, eIF4E-4G inh 0, eIF4H FP inh -2, PABP FP inh -4 and MLLE-PAM2 inh -4.
For O=C1C=C(N2CC2)c2ccccc2C1=O the results were MLLE-PAM2 inh 35.
O=c1cccc2n1CC1CC2CN(c2ncnc3c2cnn3-c2ccccc2)C1 (centres undefined) was read as PERK inhibitor -1, eIF4E-4G inh -7, eIF4H FP inh 2, PABP FP inh 12 and MLLE-PAM2 inh 7.
`COc1ccc2[nH]c(C)c(CCNCc3cc(OC)c(OC)c(OC)c3)c2c1` gave PERK inhibitor 0, eIF4E-4G inh 0, eIF4H FP inh 94*, PABP FP inh 2.2* and MLLE-PAM2 inh -3.
Screening C[C@]12CCC3C(CC[C@H]4C[C@@H](O)CC[C@]34C)[C@H]1CC[C@H]2O (some centres undefined) returned MLLE-PAM2 inh 7.
`ClCCN1CCSCC1` gave MLLE-PAM2 inh 1.
For NS(=O)(=O)c1ccc(N2CCNCC2)cc1 the results were PERK inhibitor 1, eIF4E-4G inh 1, eIF4H FP inh 6, PABP FP inh -4 and MLLE-PAM2 inh 13.
For COCCCn1c(N)c(C(=O)Nc2ccccc2)c2nc3ccccc3nc21 the results were PERK inhibitor -2, eIF4E-4G inh 1, eIF4H FP inh -2, PABP FP inh 0 and MLLE-PAM2 inh -2.
For Cc1ccc(-c2nn(Cc3ccccc3)cc2C=O)cc1 the results were PERK inhibitor -1, eIF4E-4G inh -6, eIF4H FP inh 0, PABP FP inh -3 and MLLE-PAM2 inh -2.
For CN(C)c1ccc(C=C2C(=O)NC(=O)NC2=O)cc1[N+](=O)[O-] the results were PERK inhibitor 1, eIF4E-4G inh -1, eIF4H FP inh 2, PABP FP inh -4 and MLLE-PAM2 inh 31.
Screening Cn1c(O)c(C=Nc2ccccc2Sc2ccccc2)c(=O)n(C)c1=O returned PERK inhibitor 0, eIF4E-4G inh 2, eIF4H FP inh 87, PABP FP inh active and MLLE-PAM2 inh 2.
Screening O=C1NC(=S)NC(=O)C1=Cc1cccc2cc3ccccc3cc12 returned PERK inhibitor 1, eIF4E-4G inh -2, eIF4H FP inh 98, PABP FP inh 11 and MLLE-PAM2 inh 40*.
`COC(=O)C1=Nc2ccccc2/C1=C\c1c(O)n(C)c(=O)n(C)c1=O` gave PERK inhibitor 1, eIF4E-4G inh 0, eIF4H FP inh 63, PABP FP inh 18* and MLLE-PAM2 inh -25.
`COc1ccc(C2C3C=CC(C3)C2C(=O)O)cc1` (centres undefined) gave MLLE-PAM2 inh 3.
`Cc1cccc(N2CCc3c2nc2ccccc2c3N)c1` gave PERK inhibitor -1, eIF4E-4G inh 94*![fluorescence artefact?], eIF4H FP inh 8, PABP FP inh 0 and MLLE-PAM2 inh -13.
CSCCC(c1nnnn1-c1ccc2c(c1)OCCO2)N1CCC(n2c(=O)[nH]c3ccccc32)CC1 (centres undefined) was read as MLLE-PAM2 inh 14.
O=c1[nH]c(=O)n(Cc2ccccc2)c(O)c1C=NCCCO was read as PERK inhibitor 0, eIF4E-4G inh -13, eIF4H FP inh 54*, PABP FP inh 52* and MLLE-PAM2 inh -96.
Screening COc1ccc2c3c1OC1C(O)C=CC4C(C2)[N+](C)(C)CCC341 (centres undefined) returned eIF4H FP inh 48, PABP FP inh 98* and MLLE-PAM2 inh -32.
For Cn1cnc([N+](=O)[O-])c1Sc1ccc([N+](=O)[O-])cc1 the results were PERK inhibitor 1, eIF4E-4G inh 1, eIF4H FP inh 19, PABP FP inh 9 and MLLE-PAM2 inh 47*.
For CC1=CC(=O)NP(=O)(Oc2ccc3ccccc3c2)N1 (centres undefined) the results were PERK inhibitor 1, eIF4E-4G inh 81*, eIF4H FP inh -7, PABP FP inh 8 and MLLE-PAM2 inh 11.
For C=C1C2C[C@H](O)C(C)(C)[C@@]2(O)[C@H](O)C[C@]23C[C@@](C)(O)[C@H](CC[C@H]12)[C@H]3OC(C)=O (some centres undefined) the results were PERK inhibitor 0, eIF4E-4G inh 2, eIF4H FP inh 5, PABP FP inh 11 and MLLE-PAM2 inh -1.
O=C(CN1CC=C(c2ccccc2)CC1)NC(=O)NC1CCCCC1 was read as PERK inhibitor -1, eIF4E-4G inh -1, eIF4H FP inh 3, PABP FP inh -2 and MLLE-PAM2 inh -16.
Cn1c(O)c(C=NC2CCN(Cc3ccccc3)CC2)c(=O)[nH]c1=O was read as PERK inhibitor 0, eIF4E-4G inh 80*, eIF4H FP inh 0, PABP FP inh -11 and MLLE-PAM2 inh -5.

Assay outcomes deposited in PubChem BioAssay by several laboratories.
